# From PubChem BioAssay (NCATS)
# Records with an inconclusive call do not appear. Activity calls are given as the source filed them. Calls come from the whole dose curve; as a rule, active = well fitted inhibition curve with a large enough effect; inconclusive = small, poorly fitted or top-dose-only effect; inactive = flat fitted curve, though single readings scatter.
# System: MKL-2
# Test: qHTS assay to identify novel small-molecules to repurpose for Merkel cell carcinoma treatment (AID 1296009); note: nearly all actives have a fitted effect of over 60% in size
# Details: MCC and control cell lines, CellTiter-Glo viability, 72 h; series mostly up to 46 µM; activity change, negative = cytotoxicity: at the top concentration
# How it was run: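 After compound transfer in DMSO, plates were kept 72 hr at 37 degree celsius. Luminescent ATP signal from CellTiter-Glo served as viability measure, normalized against DMSO and no-cell controls.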
# % is set by controls: 0 for no effect and ±100 for the full control effect; potency is the fitted concentration of half-maximal effect.
Compound,Potency,"activity change, negative = cytotoxicity"
C[C@H]1[C@@H](OC(=O)CCC(=O)O)O[C@@H]2O[C@@]3(C)CC[C@@H]4[C@H](C)CC[C@@H]1[C@@]24OO3,5.26 µM (active),–
CC(=O)O[C@@]12CO[C@H]1C[C@H](O)[C@@]1(C)C(=O)[C@H](O)C3=C(C)[C@@H](OC(=O)C(O)[C@@H](NC(=O)OC(C)(C)C)c4ccccc4)C[C@@](O)([C@@H](OC(=O)c4ccccc4)[C@@H]21)C3(C)C (some centres not stated),–,-22.5% (inactive)
Cn1cc(-c2ccc3ncc(Cc4ccc5ncccc5c4)n3n2)cn1,–,6.64% (inactive)
COc1ccc(C[C@@H](C)[C@@H](C)Cc2ccc(OC)c(OC)c2)cc1OC,3.72 µM (active),–
COC1=C2C[C@@H](C)C[C@H](OC)[C@@H](O)[C@@H](C)C=C(C)[C@H](OC(N)=O)[C@@H](OC)C=CC=C(C)C(=O)NC(=CC1=O)C2=O,8.33 µM (active),–
CCN(CC)CCNC(=O)c1c(C)[nH]c(C=C2C(=O)Nc3ccc(F)cc32)c1C,15.2 µM (active),–
Nc1nc(=O)n([C@H]2C[C@H](O)[C@@H](CO)O2)cc1F,–,-9.3% (inactive)
Cc1ccc([N+](=O)[O-])cc1S(=O)(=O)N(C)N=Cc1cnc2ccc(Br)cn12,0.209 µM (active),–
C[C@@]12C(=O)OC(=O)[C@@]1(C)C1CCC2O1,4.18 µM (active),–
O=C(Nc1cccc(Nc2ncc(Br)c(NCCc3cnc[nH]3)n2)c1)N1CCCC1,5.9 µM (active),–
CCNC(=O)Nc1ccc(-c2nc3c(c(N4CCOC[C@H]4C)n2)CCN(C2COC2)C3)cc1,–,-39.7% (inactive)
CO[C@@H]1[C@@H](O)[C@H](O)[C@@H](n2c3c(Cl)cccc3c3c4c(c5c6cccc(Cl)c6[nH]c5c32)C(=O)NC4=O)O[C@@H]1CO,0.935 µM (active),–
CC(C(C)N1CC(=O)NC(=O)C1)N1CC(=O)NC(=O)C1 (configuration not stated),–,-13% (inactive)
CNC(=O)c1ccc(Nc2cc(Nc3ccccc3S(=O)(=O)C(C)C)c3cc[nH]c3n2)nc1,7.43 µM (active),–
CCOC(=O)N1CCN([N+]([O-])=NOc2ccc([N+](=O)[O-])cc2[N+](=O)[O-])CC1,6.62 µM (active),–
C#CCC(Cc1cnc2nc(N)nc(N)c2n1)c1ccc(C(=O)N[C@@H](CCC(=O)O)C(=O)O)cc1 (some centres not stated),–,-16% (inactive)
CCN(CC)Cc1ccc2cc(COC(=O)Nc3ccc(C(=O)NO)cc3)ccc2c1,0.59 µM (active),–
C[C@@H](Cc1cc2c(c(C(N)=O)c1)N(CCCO)CC2)NCCOc1ccccc1OCC(F)(F)F,–,-6.71% (inactive)
Cn1cc(C2=C(c3c4n(c5ccccc35)CCC(CN)C4)C(=O)NC2=O)c2ccccc21 (configuration not stated),20.9 µM (active),–
CC(=O)NCC(=O)N1[C@H]2CC[C@H]1c1cc(Nc3ncc(C(F)(F)F)c(NC4CCC4)n3)ccc12,23.5 µM (active),–
CC(C)c1cc(C(C)C)c(CC(=O)NS(=O)(=O)Oc2c(C(C)C)cccc2C(C)C)c(C(C)C)c1,–,40.7% (inactive)
CNC(=O)c1cccc(-c2ccc3c(N4CCOC[C@H]4C)nc(N4CCOC[C@H]4C)nc3n2)c1,–,-50.6% (inactive)
